PubChem BioAssay AID2384 (Southern Research Specialized Biocontainment Screening …, 2010)
The campaign covered roughly 2,300 compounds. About 1,100 (48%) were called active. The set was probably picked from earlier hits. Some of the results follow. Results with a measured potency or affinity are listed apart. Values without a mark were called inactive. No rule for the calls is given here.

Assay: S. typhi counter-screen signal inhibition – fluorescence, 4 h, counter-screen for PhoP regulon inhibitor project, dose response (AID 2384)
Conditions: S. typhi GFP reporter counter-screen; series mostly up to 150 µM; inhibition: at the top concentration

| Compound | inhibition [%] |
| --- | --- |
| O=C(Cn1nc(Cc2ccncc2)c2ccccc2c1=O)Nc1cccnc1Cl | 2.79 |
| CCCN(C(=O)CSc1nc2ccccc2n1CC)C1CCS(=O)(=O)C1 (stereo unspecified) | 28.5 |
| O=C(Nc1ccc2c(c1)OCCO2)C1CCCN1C(=O)Nc1ccc(F)cc1 (stereo unspecified) | -2.19 |
| c1cnc2nc(-c3ccc4c(c3)OCO4)cn2c1 | -13.7 |
| Clc1ccc(Cn2cccc2C2=NCCO2)cc1 | -22.6 |
| COc1ccc(-c2nnc(SC(C)C(=O)Nc3nccs3)n2Cc2ccccc2)cc1OC (stereo unspecified) | -3.63 |
| CN(C)C(=O)CSc1nnc(Cc2ccc([N+](=O)[O-])cc2)o1 | -7.9 |
| COc1ccc(N(CC(=O)N2c3ccccc3CC2C)S(=O)(=O)c2c(C)noc2C)cc1 (stereo unspecified) | -2.81 |
| Cc1cc(Cl)ccc1OCC(=O)N/N=C/c1ccncc1 | 26 |
| Cc1oc(/N=C/c2ccc(O)cc2O)c(C#N)c1C | -15.2 |
| Cc1ccc(/C=N/NC(=O)Cc2cccn2C)cc1 | 6.57 |
| CCOC(=O)c1[nH]c2ccc(Cl)cc2c1NC(=O)c1nonc1C | -11.4 |
| O=C(N/N=C/c1ccc(O)cc1O)C(=O)N/N=C/c1ccc(O)cc1O | -70.2 |
| O=C(N/N=C/c1ccc(N2CCOCC2)cc1)c1ccc(O)cc1 | 20.5 |
| CN(CC(=O)Nc1ccc(F)c(F)c1F)c1cnccn1 | 30.9 |
| C[C@@H](NC(=O)[C@@H]1Cc2ccccc2CN1)C(=O)NCC1CCCO1 (stereo partly specified) | -13 |
| CCCOc1ccc(C2C(C(=O)c3ccc(C)o3)=C(O)C(=O)N2CCCn2ccnc2)cc1 (stereo unspecified) | 2.87 |
| C=CCNc1nc(-c2ccccc2)nc(-n2ccnc2)n1 | -14.9 |
| c1ccc2c(c1)CCN(c1nc3ccccc3n3cnnc13)C2 | -15.8 |

| Compound | inhibition [%] |
| --- | --- |
| CC1(NC(=O)NCCCCCCNC(=O)NC2(C)CCS(=O)(=O)C2)CCS(=O)(=O)C1 (stereo unspecified) | -10.2 |
| O=c1c2ccccc2[nH]c2ccc(F)cc12 | 4.1 |
| O=c1[nH]n(-c2ccccc2)c(=O)c2ccccc12 | 3.81 |
| COc1ccc(N=Cc2c(O)n(CC3CCCO3)c(=O)[nH]c2=O)cc1 (stereo unspecified) | 9.18 |
| Cc1cccc(N2CCN(C(=O)C3CCN(c4nnc(-n5cccc5)s4)CC3)CC2C)c1 (stereo unspecified) | -25.6 |
| Cc1nn(C)c(C)c1NC(=O)c1ccc(S(=O)(=O)N(C)C)cc1 | 4.22 |
| Cc1cc(-c2nc3ccccc3o2)c2ccccc2n1 | 0.36 |
| CC(C)(C)Nc1c2ccccc2nc2ccccc12 | 32.2 |
| COc1ccccc1Nc1cc(C(=O)NCc2cccnc2)c2ccccc2n1 | -19.1 |
| CC(=O)c1sc2nc(=O)c(C)nn2c1C | -20.6 |
| CCOC(=O)C(CC)Sc1ccc2nnc(-c3cccnc3)n2n1 (stereo unspecified) | -8.08 |
| COC(=O)c1cc2oc(C)cc2n1CC(=O)Nc1ccc(C)c(C)c1 | -13.2 |
| Cc1onc(-c2ccccc2Cl)c1C(=O)NNC(=O)C1CCN(Cc2ccccc2)CC1 | -18.2 |
| CCn1c(-c2cccc(Br)c2)n[nH]c1=S | 12.4 |
| CCCNC(=O)C1CCN(c2ccc(S(=O)(=O)N3CCOCC3)cc2Cl)CC1 | -33.2 |
| COC(=O)CNC(=O)c1ccc(=O)oc1 | -10 |
| COc1ccc(Cl)cc1N(C)C(=O)CCNC(=O)Cn1cnc2ccccc2c1=O | 11 |
| O=C(NCC1CC1)Nc1cccs1 | 9.59 |
| Oc1ccc(-c2nc3ncccn3c2Nc2ccc3c(c2)OCCO3)cc1 | 11.8 |

| Compound | inhibition [%] |
| --- | --- |
| COc1ccccc1NC(=O)Cn1cnc2c(nnn2-c2ccc(C)cc2)c1=O | 7.57 |
| COc1ccccc1NC(=O)CN1CCN(c2ccccc2)CC1 | -5.44 |
| CCN(CC)CCN(C(=O)c1cccc([N+](=O)[O-])c1)c1nc2ccc(OC)cc2s1 | 39.5 |
| COc1ccc2nc(NC(=O)Nc3ccccc3)sc2c1 | -19.3 |
| O=C(N/N=C/c1ccc(-c2ccc(Br)cc2)o1)c1ccc2c(c1)OCO2 | -16.7 |
| Cc1nc(C)c(-c2ccc(SCc3ccccc3C)nn2)s1 | -5.23 |
| CCCC(=NCc1ccccc1)C1=C(O)C(C(=O)OC)C(C)(C)CC1=O (stereo unspecified) | 7.33 |
| Cc1noc(C)c1CCC(=O)N1CCCC(CCC(=O)NCc2ccc(F)c(F)c2)C1 (stereo unspecified) | -3.73 |
| CC(C)CNC(CC(=O)O)c1ccccc1 (stereo unspecified) | 1.77 |
| CCc1c(C)n([O-])c2c([n+]1=O)CCCCC2 | -29.8 |
| COCc1cc(=O)n2[nH]c(C)nc2n1 | 15.9 |
| O=C(CN1C2=NCCN2c2ccccc21)c1ccco1 | 13 |
| O=C(CC1(O)C(=O)Nc2ccc(Br)cc21)c1ccc2c(c1)OCO2 (stereo unspecified) | -17.7 |
| COc1ccc(NS(=O)(=O)c2cc(NC(=O)c3ccc(C)s3)ccc2N2CCOCC2)cc1 | 11.5 |
| CCOc1ccc(-c2c[n+]3c(n2-c2ccccc2)CCCCC3)cc1 | 5.49 |
| COc1ccc(C2C(C#N)=C(N)Oc3n[nH]c(C)c32)cc1CSc1ccccn1 (stereo unspecified) | 30.4 |
| CC(C)c1ccc2oc(=O)cc(CN3CCN(c4ccc(F)cc4)CC3)c2c1 | -10.1 |
| CCCCc1cc(=O)oc2cc(C)c(CN3CCCC3)c(O)c12 | 4.75 |
